Phagocytosis inh: inhibitors of macrophage phagocytosis, primary screen, imaging, J774A.1 cells, IgG beads; inhibition, % at 5 µM; 110,000 compounds, 0.07% hits; J774A.1 macrophage IgG-bead phagocytosis;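 active = inhibition above the mean of the plate negative controls plus 5 SD, cut at about 13% in these data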;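 also: phagocytic index as fraction of beads internalized from green versus red external bead signal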
MRP resist rev: reversal of MRP1-mediated doxorubicin resistance, primary screen, H69AR cells, doxorubicin co-treatment; AID 602, 2007; H69AR cells + 2 uM doxorubicin, CellTiter-Glo, 72 h; differential viability (reversal), % at 10 µM; 85,000 compounds, 0.04% hits;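 active = viability drop by adding the cancer drug above about 55%, with treated viability meeting a 40% cutoff, limit read from the data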;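 also: larger differential means the compound sensitizes cells more to doxorubicin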
MRP1 act: H69AR viability gain despite doxorubicin, primary screen, MRP-1 activator project, H69AR cells, CellTiter-Glo | viability rescue | viability increase, % at 10 µM | 140,000 compounds, 0.61% hits | AID 799, 2007;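 active = viability gain under doxorubicin at or above a set limit, the compound median plus 3 SD, cut at about 4.7% in these data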;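 also: MRP-1 overexpressing cells given doxorubicin 25 µM after compound pretreatment; 18-22 h compound pretreatment then 72 h with doxorubicin before readout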
A number is an active result; i = inactive; nt = not tested or not shown; [ ] = dose if it differs, or a comment. Sampled rows, rich in hits. Any-hit rate of the full collection: about 0.69%.

SMILES | Phagocytosis inh | MRP resist rev | MRP1 act
CC(NC(=O)CCc1ccccc1)c1cc2c(cc1Cl)OCCO2 (centres undefined) | i | nt | i
COc1ccc(CNC(=O)c2sc3nc4c(c(C(F)(F)F)c3c2N)CCC4)cc1 | i | nt | i
CC(C)(C)c1ccc(CNc2cc(N3CCOCC3)ccc2[N+](=O)[O-])cc1 | i | nt | i
CCCCN(C(=O)c1cccc2c(=O)c(C)c(-c3ccccc3)oc12)c1ccccc1 | i | nt | i
COc1coc(C(O)C[N+](=O)[O-])cc1=O (centres undefined) | i | nt | i
C#CC(=O)N(c1cc(OC)ccc1OC)C(C(=O)NC1CCCC1)c1cccs1 (centres undefined) | 73 | nt | i
COc1ccccc1NC(=O)CSC1=NCCN1 | i | nt | 50.1
CC/S(C)=N/S(=O)(=O)c1ccc(C)cc1 (centres undefined) | i | nt | i
COc1ccc(C(=O)NCc2ccc(-c3nc4ccccc4s3)cc2)cc1 | i | nt | 7.5
CCOc1ccc(NC(=O)CC2C(=O)N(c3ccccc3)C(=O)N2CCc2cccs2)cc1 (centres undefined) | i | nt | i
O=C(CSc1nnc(CCCN2C(=O)c3cccc4cccc(c34)C2=O)n1-c1ccccc1)N1CCN(CCO)CC1 | i | nt | i
O=C(O)c1ccccc1-c1nc2ccccc2n1-c1ccccc1 | i | nt | i
Cc1cccc(C)c1NC(=S)N(c1ccccc1)C(C)C | i | nt | i
C[C@H](C(=O)C=[N+]=[N-])N1C(=O)c2ccccc2C1=O | i | i | 11.9
O=C(CSc1nnc(-c2ccccc2)n1-c1ccc(Cl)cc1)N/N=C/c1ccco1 | i | nt | 5.2
O=C(CC1C(=O)N(c2ccccc2)C(=S)N1c1ccccc1)c1ccc(Br)cc1 (centres undefined) | i | nt | 4.7
CCOC(=O)c1sc(Nc2nc3c(OC)cccc3s2)cc1C | i | nt | i
CCOC(=O)NC1(C(F)(F)F)C(=O)N(Cc2ccccc2)C2=C1C(=O)CC(C)(C)C2 (centres undefined) | nt | i | i
O=C(CNc1ccc(Br)cc1)NNC1=NCCC1 | i | nt | i
CCOC(=O)c1[nH]c(C(=O)O)c(CCC(=O)OC)c1C | nt | nt | i
COc1cccc(C2CC(c3ccccc3OC)n3ncnc3N2)c1 (centres undefined) | i | i | i
COc1ccccc1NS(=O)(=O)c1cc(NC(=O)c2ccc(Cl)nc2)ccc1Cl | i | nt | i
O=c1c2sccc2nc(SCc2ccc([N+](=O)[O-])cc2)n1Cc1ccccn1 | i | nt | i
CC(C)C(=O)N(Cc1cc2ccccc2[nH]c1=O)C(C)C | i | i | i
COc1ccc(CC(=O)Nc2ccccc2C(=O)N2CCOCC2)cc1 | i | nt | i
SMILES | Phagocytosis inh | MRP resist rev | MRP1 act
CNc1nc(C(=O)O)nc(N2CCOCC2)n1 | nt | i | i
CC(/C=C1\SC(=S)N(CCCC(=O)Nc2ccc(C(=O)O)c(O)c2)C1=O)=C\c1ccccc1 | i | nt | 4.8
O=C(CCN1C(=O)/C(=C/c2cccc(Br)c2)SC1=S)NNC(=O)c1cccnc1 | nt | nt | i
O=c1c2c3n(c(=S)nc2[nH]n1-c1ccccc1)CCCCC3 | i | i | i
O=C(COc1ccc(-n2cnnn2)cc1)NC1CCCCC1 | i | i | i
CCn1c(COc2ccc(C)cc2)nnc1SCc1nc2ccccc2[nH]1 | i | i | 7.6
Cn1cccc1/C=C1\SC(=S)N(NC(=O)c2ccccc2)C1=O | i | nt | i
CCn1nc(C)c(NS(=O)(=O)c2ccccc2)c1C | i | i | i
O=C(Nc1nc(-c2cccc([N+](=O)[O-])c2)cs1)C(c1ccccc1)c1ccccc1 | i | nt | 8.9
COc1ccc(NS(=O)(=O)c2ccc3oc(SC4CCOC4=O)nc3c2)cc1 (centres undefined) | i | i | 7.4
O=C1c2ccsc2SCCN1Cc1ccc(Cl)cc1Cl | i | i | i
COc1ccccc1CNC(=O)C(=O)NCC1OCCN1C(=O)c1cccs1 (centres undefined) | i | nt | i
CN1CCc2c1nc1ccccc1c2N=C1CCCN1Cc1ccccc1 | i | nt | i
Cc1nc2c(sc3nc4c(cc32)COC(C)(C)C4)c(=O)n1Cc1ccccc1 | i | i | i
C=CCc1c(C)nc(-c2ccccc2)nc1N/N=C/c1ccccc1 | i | nt | 8.5
O=C(Nc1ccc(Cl)c(Cl)c1)c1cccc(S(=O)(=O)NCc2cccnc2)c1 | i | nt | i
CS(=O)(=O)N1CCC(C(=O)Nc2ccc3c(c2)OCO3)CC1 | i | i | i
CCOC(=O)c1nnc(-c2ccc(C)cc2)nc1Oc1ccccc1Cl | i | nt | i
CCOC(=O)c1c(CSC(=N)N)n(-c2ccc(C)cc2)c2cc(Br)c(OC(C)=O)cc12 | nt | nt | 9.5
CC(/C=N/N1CCN(c2ccccn2)CC1)=C\c1ccccc1 | i | nt | 5.0
CC(C)N(Cc1cc2ccccc2[nH]c1=O)C(=O)C(C)(C)C | i | i | 9.3
O=C(COC(=O)c1ccccc1)Nc1cc(Cl)ccc1Oc1ccccc1 | i | nt | i
O=C(CSCc1ccc(Cl)cc1)N/N=C/c1c(Cl)cccc1Cl | i | nt | i
COc1ccc(CCNC(=O)CSCc2ccc([N+](=O)[O-])cc2)cc1OC | i | nt | i
CCOC(=O)c1c(CN(C)C)n(-c2ccc(C)cc2)c2cc(Br)c(O)cc12 | i | nt | i
SMILES | Phagocytosis inh | MRP resist rev | MRP1 act
CCCCCNc1nc(-c2ccccc2)cs1 | nt | i | i
N#Cc1c(-c2ccccc2)[nH]c(=S)[nH]c1=O | i | i | 4.7
O=C(Nc1ccc(N2CCCC2)c(Cl)c1)c1ccco1 | i | i | 4.9
CCn1c(COc2ccc(Cl)cc2)nnc1SCc1ccc(C#N)cc1 | i | i | i
C[C@H]1CC[C@H]2C(=O)N3[C@H](c4ccccc4Br)[C@@H](C)CC[C@H]3C(=O)N2[C@@H]1c1ccccc1Br | nt | nt | i
Nc1c([N+](=O)[O-])cnnc1-c1ccccc1 | i | nt | i
C=CCn1c(Cc2c[nH]c3ccccc23)nnc1SCC(=O)NCc1ccccc1 | nt | i | i
CC(C)NC(=O)c1nn(C)c2ccccc12 | i | nt | i
O=C(CSc1ccc2ccccc2c1)Nc1ccc(S(=O)(=O)Nc2nccs2)cc1 | i | nt | i
Oc1c(C=Nc2cccc3cccnc23)sc2ccccc12 | i | i | i
Cn1c(COc2ccccc2)nnc1SCc1nc2ccccc2[nH]1 | i | i | i
COc1cccc(-c2csc(NC(=O)Oc3ccccc3)n2)c1 | i | nt | 7.5
COc1ccc(NC(=O)/C(=C/c2cccnc2)NC(=O)c2cccs2)cc1 | nt | nt | i
COc1ccccc1NC(=O)CSC(N)=O | i | i | 5.6
CCc1ccc(-c2nc(-c3ccncc3)no2)cc1 | i | i | 5.8
O=C(CCN1C(=O)/C(=C/c2ccc(F)cc2)SC1=S)NNC(=O)c1cccnc1 | i | nt | i
CC(C)c1ccc(CNc2cc(N3CCCC3)ccc2[N+](=O)[O-])cc1 | nt | nt | 5.4
COc1ccc(N(C(=O)c2ccco2)C(C(=O)NC2CCCCC2)c2cccs2)cc1OC (centres undefined) | nt | i | i
CC(=O)NN1C(=O)/C(=C/c2ccc(C(C)C)cc2)SC1=S | i | nt | 4.7
Cc1ccnc(N2CCC(C(=O)NNC(=O)COc3cccc4ccccc34)CC2)n1 | i | nt | i
CCC(Oc1ccccc1)C(=O)Nc1nnc(C(F)(F)F)s1 (centres undefined) | i | i | 10.1

Assay outcomes (PubChem BioAssay)
